# Experiments:
# Assay in all cases: PBM binding z-score (relative to random genomic background probes); higher = stronger binding; sequences stand for … in GC…GCGATTGACAGCGTAGAATGAAGG
# [1] = system: PPARg:RXRa DBDmut IVT, anti-RXR (DBD mutation: RXRa K156A/R161A, NR concentration 270 nM, RXRa partner concentration 90 nM)
# How it was run: (§1)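 Custom Agilent 4×180K protein-binding microarrays carried double-stranded probes. Their 34-nt variable regions held direct-repeat seeds, single-nucleotide variants, half-site ablations and random human genomic background sequences. Arrays were incubated 1 h with ligand-free nuclear receptor dimers in PBS pH 7.4, 2% milk, 0.02% Triton X-100, 1 mM DTT, 0.2 mg/mL BSA and 0.4 mg/ml salmon testes DNA. Antibodies against each partner (one per run) detected binding, and scanned fluorescence was regression-normalized. Binding z-scores use random background probes as reference.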
# [2] = system: PPARg:RXRa IVT, anti-PPARg (NR concentration 270 nM, RXRa partner concentration 90 nM)
# How it was run: as §1
# [3] = system: PPARg DBDmut:RXRa IVT, anti-PPARg (DBD mutation: PPARg1 K132A/R137A, NR concentration 270 nM, RXRa partner concentration 90 nM)
# How it was run: as §1
# [4] = system: PPARg DBDmut IVT, anti-PPARg (DBD mutation: PPARg1 K132A/R137A, NR concentration 270 nM)
# How it was run: as §1
# [5] = system: PPARg homodimer (NR concentration 180 nM)
# How it was run: as §1
# [6] = system: PXR:RXRa (NR concentration 270 nM, RXRa partner concentration 90 nM)
# How it was run: as §1
# [7] = system: PXR homodimer (NR concentration 270 nM)
# How it was run: as §1
# [8] = system: RARa:RXR (NR concentration 270 nM, RXRa partner concentration 90 nM)
# How it was run: as §1
# [9] = system: RARa homodimer (NR concentration 270 nM)
# How it was run: as §1
# [10] = system: RARb:RXRa (NR concentration 270 nM, RXRa partner concentration 90 nM)
# How it was run: as §1
Sequence,PBM binding z-score [1],PBM binding z-score [2],PBM binding z-score [3],PBM binding z-score [4],PBM binding z-score [5],PBM binding z-score [6],PBM binding z-score [7],PBM binding z-score [8],PBM binding z-score [9],PBM binding z-score [10]
CCTTACGGGTCACTCCAGGTTTTAGCATCGGAGT,2.81,3.28,2.95,0.802,3.03,3.61,0.181,4.14,0.643,3.68
TAGCCTAGGTCATGGGCCAGTATTCCACGCGAAC,1.55,3.11,0.483,-0.959,1.79,1.75,-0.956,2.95,-0.638,3.78
GCTCGGAGGGCAAGGTCAGAGCTTTGTCCGTAGA,0.731,1.11,-2.58,-1.43,2.03,2.07,-0.437,2.52,-0.775,3.76
ATATGTAGGTTACATCAGGGTCATTCAGGCTATG,7.19,7.69,2.46,2.26,2.46,4.24,2.65,4.06,1.01,2.77
CCTGCTAGGTCATGGTCAGCAAATCTACAGTATG,4.25,3.63,0.173,-0.183,1.03,1.15,-0.302,2.22,0.017,3.7
TCATATAGGTAAATGCTAGGTGAAAGGCCGATCT,3.92,2.61,1.09,0.912,1.13,0.776,0.428,1.1,1.3,0.655
TCTATTAGTAGAAGGGCAACCGACGAGTCCGTTT,1.9,0.562,0.63,-0.0614,0.492,0.479,0.325,0.693,0.276,1.36
ATCTCTAGGTAAAAGTTCAGTGGATCCCGAGGAT,2.25,3.58,1.28,1.66,1.32,2.05,1.71,1.76,1.18,2.41
AGTCAAAGCTCACTAGGTAACGTAAGATTCAGCT,1.92,2.79,0.267,-0.313,-0.462,-0.363,-0.294,-0.364,-0.0387,-0.0625
TCTAGTTGGTCATAGGTCACACACTCGAAATGCG,2.59,4.4,1.15,1.18,3.12,3.48,1.07,4.39,1.88,3.22
GCGTGTAGATCAAGGTTAAGAAAGACTAAGCTAA,-0.0954,0.359,-0.293,-0.542,0.178,0.409,0.176,1.16,-0.389,0.791
GCTCCTAGGTCAGGTTGGTCAGCTAACGGGTACG,3.08,2.33,0.131,-0.79,0.823,0.632,0.2,1.26,-0.173,3.58
GCTAGTTGGTCACTAAAAGGTCACACACCGGTCG,1.75,3.25,-0.266,-0.384,4.15,5.01,1.59,5.91,1.48,4.49
CCTACTGGGCCAATGGTCATTGATTCCAATGCTC,3.79,4.11,0.147,-0.523,-0.104,-0.581,-0.689,-0.388,-0.588,0.311
AGAATGAGGTTATACGTAGATCAGGGTAGAAAGT,4.24,2.33,1.07,0.356,1.01,1.35,0.929,1.86,0.591,1.59
TTACCAAGGTGAAAGGTCGCTGATGCACGCCTTG,2.44,5.19,0.53,0.614,1.28,3.66,-0.522,5.46,0.386,3.12

Sequence,PBM binding z-score [1],PBM binding z-score [2],PBM binding z-score [3],PBM binding z-score [4],PBM binding z-score [5],PBM binding z-score [6],PBM binding z-score [7],PBM binding z-score [8],PBM binding z-score [9],PBM binding z-score [10]
CCTGCTGGGTCAATGGTCAGCTAAAGCAGCTCGC,2.51,3.15,-1.4,-0.684,0.557,0.874,-0.552,1.78,-0.395,3.29
ATATGTAGGTTAAGGGTCATTAAGGTTGGTTCGC,7.35,7.81,2.09,1.17,3.24,4.92,3.59,5.16,2.38,3.74
GCTACCAGGCCATTTGGGTCACTCAATGACGGGC,2.04,2.77,0.125,-0.407,-0.0143,0.976,0.553,0.919,-0.79,1.59
CGTCAAAGTTAAACTAAGGTAACGTAAAGCACGC,0.269,0.719,0.529,0.672,0.0557,0.525,0.364,1.08,0.284,0.845
CGTCCAAGGTCATCAGGTCAGTGAAAGCGACGTG,3.92,4.54,1.13,-0.42,3.58,4.88,1.66,5.46,1.46,5.43
CCGACTGTGGCAAGGTTACCATAACGCACAGCCA,1.15,0.507,-0.345,-0.505,0.63,0.176,0.241,0.594,0.511,0.885
CCTATTAGTTGACCATAAGGGCAGCCGAAGCTCG,0.366,0.178,-0.234,-0.298,1.6,0.00471,0.575,0.385,1.64,1.29
ATATGTAGGTTCTCGGGTCATTCAGTTTGCGCAT,4.81,4.65,1.63,2.01,1.96,4.05,8.95,3.37,1.01,2.15
TCTCGGAGGACACGCAAGGTCAGAGCTCGACATC,1.62,1.03,-0.531,-0.649,0.657,2.67,0.389,2.61,0.379,3.4
TCGAGTTGGTCAAAGGTCACACACTCGAAATGCG,1.75,5.88,1.98,1.49,8.37,6.29,1.41,7.61,4,4.9
TCTTGTAGACCAACAGGAGGTTAAGAAAGATCGA,1.42,0.757,-0.365,0.137,-0.0799,0.757,0.175,0.783,-0.189,0.416
TTACCAAGGTGAGCTGAGGCCGTTGATCCAACTC,0.88,1.24,-0.955,-0.387,-0.831,2.17,-0.968,1.15,-1.4,1.09
TCTTGTAGATCAATAGAGTTTAAGAAAGTGCGCT,1.58,0.625,0.851,0.852,-0.192,2.24,0.847,0.263,0.0115,0.375
CCTACTGGGCCACGAAAGGTCATTGAATCAGTGA,5.88,5.52,0.0728,-0.421,2.53,5.09,1.26,5.07,0.674,4.03
AATGCAGGGTCATCGTAGGCCAGAGTACGCACAG,2.83,4.24,1.78,1.66,2.03,4.81,0.279,4.75,0.252,4.37
CGAACTAGGTCATAACAGGACAGTGAAGGATGAT,7.75,8.05,5.21,4.58,2.38,2.04,0.386,2.3,0.47,3.38

# Reference: the supplement of paper PMC6555819
